Laboratory results published in PubChem BioAssay AID588590 (National Center for Advancing Translational Sciences (NCATS), 2011).
The whole screen tested about 390,000 compounds, of which about 4,000 (1%) were called active. Inconclusive results (about 7%) are left out. The sample as a whole holds a higher share of actives than the screen did. Unmarked numbers belong to inactive results. The call rests on the fitted dose curve; in most records, active means well fitted inhibition curve with a large enough effect; inconclusive means small, poorly fitted or top-dose-only effect, or another doubt; inactive means no such curve, though single readings can be large or run the other way.

molecular target: DNA polymerase iota (Homo sapiens) (UniProt Q9UNA4); assay: qHTS for Inhibitors of Polymerase Iota; details: Pol iota fluorescent replication assay, 10 min; series mostly up to 115 µM; activity, negative = inhibition: at the top concentration
Description: DNA polymerases, such as Pol iota, are specifically involved in DNA repair. Pol iota specifically plays an important role in translesion synthesis, where the normal high-fidelity DNA polymerases cannot proceed and DNA synthesis stalls. […] Thus, while pol eta's (and most likely iota's) normal function is to protect humans against the deleterious consequences of DNA damage, under certain conditions they can have deleterious effects on human health. As a consequence, we propose to utilize a high throughput replication assay to identify small molecule inhibitors of pol iota.
In a collaboration between the National Institute of Child Health & Human Development (NICHD) and NIH Chemical Genomics Center, a high-throughput, fluorescent screen was developed to screen the NIH Molecular Libraries Small Molecule Repository (MLSMR). This screen is used to identify inhibitors of pol iota.
NIH Chemical Genomics Center [NCGC]
NIH Molecular Libraries Probe Centers Network [MLPCN]
Assay Submitter (PI): Roger Woodgate, NICHD)
Three microliters of reagents (buffer in column 3 and 4 as negative control and 10 nM Pol iota in columns 1, 2, and 5-48) will be dispensed into 1,536-well black solid-bottomed plate. Compounds (23 nL) will be transferred via Kalypsys pin tool equipped with 1536-pin array. The plates will then be incubated for 15 min at room temperature, and 1 µL substrate (50 nM final concentration) will be added to start the reaction and kinetically read twice at 0 min and 10 min on the Viewlux reader.
Potency means the concentration at half of the fitted maximal effect.

Chain of DNA polymerase iota (Homo sapiens) (Q9UNA4 whole entry, looked up): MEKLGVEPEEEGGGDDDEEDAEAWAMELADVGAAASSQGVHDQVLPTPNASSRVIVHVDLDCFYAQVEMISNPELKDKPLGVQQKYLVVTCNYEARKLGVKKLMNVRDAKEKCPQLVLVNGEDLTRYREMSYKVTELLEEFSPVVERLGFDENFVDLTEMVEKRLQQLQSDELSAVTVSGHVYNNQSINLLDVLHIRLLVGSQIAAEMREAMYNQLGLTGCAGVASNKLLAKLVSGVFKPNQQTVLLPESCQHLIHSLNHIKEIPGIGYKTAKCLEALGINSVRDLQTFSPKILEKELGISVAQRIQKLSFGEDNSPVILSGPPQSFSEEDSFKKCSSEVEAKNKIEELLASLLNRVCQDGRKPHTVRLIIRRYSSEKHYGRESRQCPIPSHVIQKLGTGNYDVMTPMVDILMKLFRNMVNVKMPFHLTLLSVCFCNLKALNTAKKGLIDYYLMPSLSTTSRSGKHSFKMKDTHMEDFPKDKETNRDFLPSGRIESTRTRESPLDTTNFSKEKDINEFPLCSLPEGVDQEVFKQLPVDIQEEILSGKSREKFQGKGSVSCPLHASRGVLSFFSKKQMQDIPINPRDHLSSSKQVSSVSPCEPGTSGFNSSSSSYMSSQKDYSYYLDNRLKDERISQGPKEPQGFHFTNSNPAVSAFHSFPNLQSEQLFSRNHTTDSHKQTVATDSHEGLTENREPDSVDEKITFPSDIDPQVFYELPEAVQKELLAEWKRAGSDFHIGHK

Question: With `O=c1c2ccccc2nc(/C=C/c2ccco2)n1-c1ccccc1O` as the compound, how does the Potency read?
Answer: Its Potency is 44.7 µM (active).

Question: For `O=C1NC(=O)N(c2ccccc2)C(=O)/C1=C/c1ccc([N+](=O)[O-])s1`, which Potency is on record?
Answer: The Potency was 11.2 µM (active).

Question: `COc1cc([C@@H]2c3cc4c(cc3[C@H](OC(C)=O)[C@H]3COC(=O)[C@H]23)OCO4)cc(OC)c1OC` was tested. Which “activity, negative = inhibition” value did it give?
Answer: Its value is 10.4%.

Question: Which “activity, negative = inhibition” value does the source give for `O=C1C=C(NS(=O)(=O)c2ccccc2)C(=O)c2ccccc21` here?
Answer: Its value is 37.4%.

Question: `CCOP(=O)(OCC)C(Nc1cccc(C)c1)c1ccc(F)cc1` (stereo not given) was tested. Which “activity, negative = inhibition” value did it give?
Answer: Its value is 29.3%.

Question: How did the “activity, negative = inhibition” value turn out when `O=C1c2ccccc2NC(c2ccccc2O)N1NS(=O)(=O)c1ccccc1` (stereo not given) was run?
Answer: Its value is 34.4%.

Question: `Cc1ccc(NC(=O)CN(C)CC(=O)Nc2cccc(F)c2)cc1[N+](=O)[O-]` was tested. Which “activity, negative = inhibition” value did it give?
Answer: The value was 54.2%.

Question: `Cc1ccccc1NC(=O)c1c(NC(=O)c2ccccc2F)sc2c1CCC(C)C2` (stereo not given) was tested. Which “activity, negative = inhibition” value did it give?
Answer: The value was 20%.

Question: For `O=C(O)c1cc[c]([Sb](=[O])([OH])[OH])cc1[N+](=O)[O-]`, which Potency is on record?
Answer: Its Potency is 1 µM (active).

Question: How did the “activity, negative = inhibition” value turn out when `CC(=O)NBr` was run?
Answer: Its value is -4.33% [at 58.9 µM].

Question: With `Cc1ccc(NC(=O)O/N=C/c2cccc([N+](=O)[O-])c2)cc1` as the compound, how does the “activity, negative = inhibition” value read?
Answer: Its value is 55.3%.

Question: With `O=C(c1ccccc1[N+](=O)[O-])N1CCC2(CC1)OCCO2` as the compound, how does the “activity, negative = inhibition” value read?
Answer: Its value is 58.5%.

Question: Which Potency does the source give for `Cc1cc(/C=C2/C(=O)NC(=O)N(Cc3ccco3)C2=O)c(C)n1-c1ccc(C(=O)O)cc1` here?
Answer: Its Potency is 14.1 µM (active).

Question: Which “activity, negative = inhibition” value does the source give for `CCOC(=O)c1ncn2c1[C@@H]1CCCN1C(=O)c1cc(OC)ccc1-2` here?
Answer: Its value is 0.794% [at 58.9 µM].

Question: Which “activity, negative = inhibition” value does the source give for `O=[N+]([O-])c1ccc(Cl)c(Cl)c1` here?
Answer: Its value is 1.03%.

Question: `Cn1cc(/C=C/c2nc3ccccc3c(=O)n2-c2ccccc2)c2ccccc21` was tested. Which “activity, negative = inhibition” value did it give?
Answer: Its value is 43.9%.

Question: How did the Potency turn out when `CC(=O)c1c(O)c(C)c(O)c(Cc2c(O)c3c(c(C(=O)/C=C/c4ccccc4)c2O)OC(C)(C)C=C3)c1O` was run?
Answer: The Potency was 50.1 µM (active).

Question: Which “activity, negative = inhibition” value does the source give for `S=C(Nc1ccc(Br)cc1Cl)N1CCC2(CC1)OCCO2` here?
Answer: The value was 56.3%.

Question: `O=C(C1CCN(S(=O)(=O)c2ccc(Br)s2)CC1)N1CCN(c2ccccc2)CC1` was tested. Which Potency did it give?
Answer: Its Potency is “inactive”.

Question: With `O=S(=O)(Nc1ccc2[nH]ncc2c1)c1ccccc1Cl` as the compound, how does the “activity, negative = inhibition” value read?
Answer: The value was 37.5%.

Question: For `Cc1ccc(C)c(NS(=O)(=O)c2ccc(OCC(=O)NCc3cccnc3)cc2)c1`, which “activity, negative = inhibition” value is on record?
Answer: Its value is 9.55%.

Question: `CCc1ccccc1NC(=O)c1sc2nc3c(cc2c1N)CN(Cc1ccccc1)CC3` was tested. Which “activity, negative = inhibition” value did it give?
Answer: The value was 31.7%.

Question: How did the “activity, negative = inhibition” value turn out when `O=C(O)/C=C/c1ccc2c(c1)OCO2` was run?
Answer: Its value is -23.3%.

Question: Which “activity, negative = inhibition” value does the source give for `CC(CCn1cccn1)NC(=O)CCc1nnc(CCc2ccccc2)o1` (stereo not given) here?
Answer: Its value is 67.6%.

Question: Which “activity, negative = inhibition” value does the source give for `CCOc1ccc(C(NC(=O)c2cc(OC)c(OC)c(OC)c2)c2cc(Cl)c3cccnc3c2O)cc1` (stereo not given) here?
Answer: The value was 18.7%.

Question: Which “activity, negative = inhibition” value does the source give for `O=P1(Oc2ccccc2)CC(O)C(O)C(COCc2ccccc2)O1` (stereo not given) here?
Answer: The value was 26.2%.

Question: How did the “activity, negative = inhibition” value turn out when `CCOC(=O)c1ccc(N2C(=O)c3[nH]nc(-c4ccccc4)c3C2c2ccc(C(C)C)cc2)cc1` (stereo not given) was run?
Answer: The value was 31.9%.

Question: For `O=C1NC(=O)N(Cc2ccco2)C(=O)/C1=C\c1cccn1CCOc1ccccc1`, which Potency is on record?
Answer: The Potency was 22.4 µM (active).

Question: How did the “activity, negative = inhibition” value turn out when `Cn1c(=O)oc2cc(S(=O)(=O)N3CCC(C(=O)Nc4ccc(OC(F)(F)F)cc4)CC3)ccc21` was run?
Answer: The value was 49.5%.

Question: With `O=C(Oc1ccc2c(c1)CCC2)N1CCOCC1` as the compound, how does the “activity, negative = inhibition” value read?
Answer: Its value is 35.3%.

Question: For `O=C(NCc1cccs1)c1ccc(Br)o1`, which “activity, negative = inhibition” value is on record?
Answer: Its value is 21.2%.

Question: With `N#Cc1c(Cl)c(Cl)c(Cl)c(C#N)c1Cl` as the compound, how does the Potency read?
Answer: Its Potency is 1.58 µM (active).

Question: How did the Potency turn out when `COc1cc(C2c3cc4c(cc3C(O)C3COC(=O)C23)OCO4)cc(OC)c1OC` (stereo not given) was run?
Answer: Its Potency is “inactive”.

Question: Which “activity, negative = inhibition” value does the source give for `CCOCCCNC(=O)c1c(NC(=O)c2nc(SC)ncc2Cl)sc2c1CCCC2` here?
Answer: Its value is 17.5%.

Question: With `CO[C@H]1[C@@H](O)[C@@H](C)O[C@H](O[C@H]2[C@H](Oc3cccc4c(O)c5c(=O)oc6ccc(C)c7c(=O)oc(c34)c5c67)O[C@H](C)[C@H](O)[C@@H]2O)[C@@H]1O` as the compound, how does the Potency read?
Answer: The Potency was 20 µM (active).

Question: How did the “activity, negative = inhibition” value turn out when `CC(C)N1C(=S)SC(C)(C)C1n1oc(=O)n(-c2ccc(Cl)c(Cl)c2)c1=O` (stereo not given) was run?
Answer: Its value is 24%.

Question: Which “activity, negative = inhibition” value does the source give for `CNCC[C@H](Oc1ccc(C(F)(F)F)cc1)c1ccccc1` here?
Answer: Its value is -5.09% [at 58.9 µM].

Question: Which “activity, negative = inhibition” value does the source give for `CC(=O)c1ccc(OC(=O)N2CCOCC2)cc1` here?
Answer: The value was 57.7%.

Question: Which “activity, negative = inhibition” value does the source give for `CC(C)(C)c1ccc(C(=O)NCc2ccco2)cc1` here?
Answer: The value was 37.6%.

Question: For `Cc1ncoc1C(=O)NCCC(c1ccccc1)c1ccccc1`, which “activity, negative = inhibition” value is on record?
Answer: The value was 63.3%.

Question: Which “activity, negative = inhibition” value does the source give for `CCOC(=O)C(NS(=O)(=O)c1ccc(C)cc1)(C(F)(F)F)P(=O)(OCC(C)C)OCC(C)C` (stereo not given) here?
Answer: The value was 34.1%.

Question: Which “activity, negative = inhibition” value does the source give for `CC(C)(C)c1ccc(CN2C(=O)CN=C(c3ccccc3)c3ccccc32)cc1` here?
Answer: Its value is -3.92%.

Question: With `O=C1CC(=O)N(Cc2ccccc2)C(=O)N1CCCCCCN1C(=O)CC(=O)N(Cc2ccccc2)C1=O` as the compound, how does the Potency read?
Answer: The Potency was 17.8 µM (active).

Question: Which “activity, negative = inhibition” value does the source give for `c1csc(-c2nnc(COc3ccc4c(c3)OCO4)o2)c1` here?
Answer: The value was 108%.

Question: How did the “activity, negative = inhibition” value turn out when `O=c1c2ccccc2nc(/C=C/c2ccc(F)cc2)n1-c1ccccc1O` was run?
Answer: The value was 145%.

Question: With `CC1=NNC(=O)C1Cc1c(Cl)cccc1Cl` (stereo not given) as the compound, how does the “activity, negative = inhibition” value read?
Answer: The value was 59.1%.

Question: How did the Potency turn out when `O=C1NC(=O)N(Cc2ccco2)C(=O)/C1=C\c1ccc(-c2ccc(F)cc2)o1` was run?
Answer: The Potency was 11.2 µM (active).

Question: Which “activity, negative = inhibition” value does the source give for `Cc1nnc(NCc2ccccc2)c2c1nnn2Cc1ccc(F)cc1` here?
Answer: The value was 51.9%.

Question: `CCCCN1C2CCC1CC(OC(c1ccc(F)cc1)c1ccc(F)cc1)C2` (stereo not given) was tested. Which “activity, negative = inhibition” value did it give?
Answer: The value was 4.09% [at 58.9 µM].

Question: With `CC[C@H]1CN2CCc3cc(OC)c(OC)cc3[C@@H]2C[C@@H]1C[C@H]1NCCc2cc(OC)c(OC)cc21` as the compound, how does the Potency read?
Answer: Its Potency is “inactive”.

Question: For `CCCCOP(=O)(c1ccc(N(C)C)cc1)C(O)c1cc(OC)ccc1OC` (stereo not given), which “activity, negative = inhibition” value is on record?
Answer: Its value is 59.2%.

Question: For `COc1ccc(N2C(=O)/C(=C/c3ccco3)C(=O)NC2=S)cc1`, which Potency is on record?
Answer: The Potency was 4.47 µM (active).

Question: Which “activity, negative = inhibition” value does the source give for `CCN(CC)C(=O)Oc1ccc(Br)cc1C(=O)Nc1ccc(F)c(Cl)c1` here?
Answer: Its value is 100%.

Question: `O=c1[nH]c(=S)[nH]c(O)c1/C=C1\C=Nc2ccccc21` was tested. Which “activity, negative = inhibition” value did it give?
Answer: Its value is 60.1%.

Question: Which “activity, negative = inhibition” value does the source give for `O=C(CN1CCCC1=O)NCCc1ccccc1` here?
Answer: The value was -3.26%.
